Source: PMC7819943, “Rice protein-binding microarrays: a tool to detect cis-acting elements near promoter regions in rice”
Over roughly 68,000 sequences, “fluorescence intensity (a.u.)” has its median near 9,100; the highest 2% begin near 16,000. The sample holds the highest values, similar sequences and a random draw of the others, so the mix is not that of the screen.

Molecular target: OsWRKY34 (Oryza sativa, UniProt Q0JBA9 1-250)
Experiment: protein-binding microarray (RPBM); PBS, 2% BSA, 51.3 ng/ul salmon testes DNA, 50 uM zinc acetate, 200 nM TF, 25 C, 1 h; high values mean tight binding
Conditions: protein: recombinant; tags: N-terminal polyhistidine and DsRed monomer fusion (pET32a); label: CyDye5-dUTP incorporated in the synthesized complementary strand; 3' TTTTT single-stranded linker to array surface; dsDNA, one strand shown
Summary of the method: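 Transcription factors were made in E. coli BL21-CodonPlus as N-terminal fusions to a polyhistidine tag and DsRed, then purified on Ni–NTA. After primer extension with Cy5-dUTP and blocking with 2% BSA, a custom Agilent array was exposed for 1 h at 25 °C to 200 nM protein in PBS, 2% BSA, salmon testes DNA and 50 µM zinc acetate. Washed arrays were scanned on an Axon 4000B, and the binding signal is per-feature fluorescence intensity in arbitrary units.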

Sequence of OsWRKY34 (Q0JBA9 entry or part of it): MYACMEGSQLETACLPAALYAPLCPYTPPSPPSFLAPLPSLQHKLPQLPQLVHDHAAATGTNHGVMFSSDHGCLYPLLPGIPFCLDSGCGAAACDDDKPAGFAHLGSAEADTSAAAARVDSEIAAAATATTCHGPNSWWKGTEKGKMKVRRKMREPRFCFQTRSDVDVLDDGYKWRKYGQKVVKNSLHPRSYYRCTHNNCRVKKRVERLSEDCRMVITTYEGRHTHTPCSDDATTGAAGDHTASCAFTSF

Sequence | binding signal
TGCGCCATCTTTTGTCGTCCCGAGGGGATGGGCGGGGTTGCGGAGTCACCTAGTGCAG | 16400 fluorescence intensity (a.u.)
GAATTGTTGACCACGTGTTTCTGTTTGGACTCCTTTTTTTCGGAGTCACCTAGTGCAG | 16400 fluorescence intensity (a.u.)
GGCTGTTGTTTTTCCTTGTTATTCTTTCAGTAAGATATTTCGGAGTCACCTAGTGCAG | 12800 fluorescence intensity (a.u.)
CACGCTGCACTGCACCGCTTTACGCCATCTCGCCAATTTTCGGAGTCACCTAGTGCAG | 10300 fluorescence intensity (a.u.)
CCGCCTCCTTTGACCCTACCAAAATTTACCGTTGACCATGCGGAGTCACCTAGTGCAG | 20000 fluorescence intensity (a.u.)
CGTATTTTAATATATGACGCCCGCCGTTGACTTTTTGTCTCGGAGTCACCTAGTGCAG | 27800 fluorescence intensity (a.u.)
TATACAATTGCCTTACCTGTCCCCACCTGTCACATGCCTCCGGAGTCACCTAGTGCAG | 9460 fluorescence intensity (a.u.)
CCACGCTATCCCATGCGATTCGAGAAGGTTCCACACACACCGGAGTCACCTAGTGCAG | 8430 fluorescence intensity (a.u.)
GAGTAGTAAGTTATATCCCTCAACCATTTCACTTCACACACGGAGTCACCTAGTGCAG | 9600 fluorescence intensity (a.u.)
GTGATTGGATGGGTAGTGGAGACAGGTGGGAAAAATGAATCGGAGTCACCTAGTGCAG | 8510 fluorescence intensity (a.u.)
TGCTGCTACTACATGTGGTGTGGGTGGTATGGTAGGGCCCCGGAGTCACCTAGTGCAG | 9060 fluorescence intensity (a.u.)
AAAATGTTTGACACCGTTGACTTTTTAGCATATGTTTGACCGGAGTCACCTAGTGCAG | 30800 fluorescence intensity (a.u.)
CGCCGCTGCCGTTGACCGTGTTCCGGCACTTCTTCACGACCGGAGTCACCTAGTGCAG | 17400 fluorescence intensity (a.u.)
CAACCCCACCGCCGCCGCCGCAAACCGTCTCGCCGTCGCCCGGAGTCACCTAGTGCAG | 11600 fluorescence intensity (a.u.)
TGCCTCCTTTTGTTTTGCGTCTCCTTATCAGAGTGGATTGCGGAGTCACCTAGTGCAG | 8350 fluorescence intensity (a.u.)
CTTCTTAGCTTCCGTGTCATGTTTCTTTTTGTTATCTTTTCGGAGTCACCTAGTGCAG | 10800 fluorescence intensity (a.u.)
TTATACTTTCTCTTTTTTTCACGTGTATATTTTCTAAACCCGGAGTCACCTAGTGCAG | 9610 fluorescence intensity (a.u.)
CACCAAGCAGTCCCCTGTGTTCATCTTCTGAAGTCTGATTCGGAGTCACCTAGTGCAG | 8360 fluorescence intensity (a.u.)
GGGATGTGGCGGGCGGTGGGTCCAGGGAGGAGGAGGAGAACGGAGTCACCTAGTGCAG | 15000 fluorescence intensity (a.u.)
ATATATATATATATATATATATATATATATAATCTCTCCTCGGAGTCACCTAGTGCAG | 9910 fluorescence intensity (a.u.)
ATGGGGTTGACTTTTTTTTAGGGATTGCTAGGTGCACCGTCGGAGTCACCTAGTGCAG | 20100 fluorescence intensity (a.u.)

Sequence | binding signal
GCTTCGCTTTGCGCTCTCTCTATCTCTCTCTCTTCCAAAACGGAGTCACCTAGTGCAG | 8490 fluorescence intensity (a.u.)
ATCAGCCTCATGCCCTTGTAGTCCATCGATCTGTCAGATCCGGAGTCACCTAGTGCAG | 13300 fluorescence intensity (a.u.)
GATATTTTGCTTGTATTGTTCGACCACTCGTCTTATTAAACGGAGTCACCTAGTGCAG | 8040 fluorescence intensity (a.u.)
GAGAGGAGGTGGTGGGAAGTGGCGGCTAGGGTTTGGGTGGCGGAGTCACCTAGTGCAG | 11300 fluorescence intensity (a.u.)
GGGCATATTTCTCTATTTTTCTATTCCTATGGTTTGAAATCGGAGTCACCTAGTGCAG | 9080 fluorescence intensity (a.u.)
CTAAAATTTCCTTATGTTTTCTTCTTCTTCTAGTTATGTGCGGAGTCACCTAGTGCAG | 8800 fluorescence intensity (a.u.)
GCGGCGGCGGGGCGGCGTCGGGGAGGGAGGAGGAGCAGTGCGGAGTCACCTAGTGCAG | 10700 fluorescence intensity (a.u.)
AAATGTGGAATGGTTGGCCTGGGTTGGCTTGGGACGAGCTCGGAGTCACCTAGTGCAG | 17000 fluorescence intensity (a.u.)
AATGTATGATGCCGTTGACTTTTCGACTAACGTTTGACCACGGAGTCACCTAGTGCAG | 29200 fluorescence intensity (a.u.)
CAGGTAATGGATTGATTGCAGGGTTGGGATTTGACCAGGTCGGAGTCACCTAGTGCAG | 11300 fluorescence intensity (a.u.)
TCCCCTCTCTGTTGTCATCGTCTTCCTTTCCTTTCCTTTCCGGAGTCACCTAGTGCAG | 8230 fluorescence intensity (a.u.)
CCATTGACTTTTTGTCCAACGTTTGACCATTCGTCTTATTCGGAGTCACCTAGTGCAG | 17000 fluorescence intensity (a.u.)
GTTGACTTTTTAGCACGTGTTTGACCGTTCGTCTTATTAACGGAGTCACCTAGTGCAG | 9780 fluorescence intensity (a.u.)
GGTTCCAATTCGTCGCCTGATACTCCGATTCGAGTTCTTGCGGAGTCACCTAGTGCAG | 12700 fluorescence intensity (a.u.)
ACACTTTCTCTCTTGTACACTTTCATTTCACGTGTCTAAACGGAGTCACCTAGTGCAG | 17500 fluorescence intensity (a.u.)
GTATTTTAATGTATGACATTGTTGACTTTTTGATTAACGTCGGAGTCACCTAGTGCAG | 13000 fluorescence intensity (a.u.)
TCCGTGTCCAATGTTTGACCATCCGTCTTATTTAAAAAAACGGAGTCACCTAGTGCAG | 8070 fluorescence intensity (a.u.)
CACATATTGATCTATTCTACTAAATTTTTTTTATGACTTTCGGAGTCACCTAGTGCAG | 8630 fluorescence intensity (a.u.)
TCGTGGGAAGGGCAAAGAAAAGACGGGGTGGTGGGCATCGCGGAGTCACCTAGTGCAG | 8420 fluorescence intensity (a.u.)
TCCAACTTGGGGAGGGAGGGCCGTTTCAGCTCGGGCTTTTCGGAGTCACCTAGTGCAG | 17200 fluorescence intensity (a.u.)
TCTCGTTTCGTTCGTGTATCATGTTTTTTTTTGGGTCGCTCGGAGTCACCTAGTGCAG | 8730 fluorescence intensity (a.u.)

Sequence | binding signal
AACCTTTCTATAGATTTTTTTTTTTTACAAAAACACATCACGGAGTCACCTAGTGCAG | 11700 fluorescence intensity (a.u.)
AGGTGAGAGGAGGAGAGAGACGGGTTTAGGGCTTTAGGAGCGGAGTCACCTAGTGCAG | 8040 fluorescence intensity (a.u.)
ACTACAGTCCCTCGCCATGCATGCGCCGTCAGATGTCCAACGGAGTCACCTAGTGCAG | 11500 fluorescence intensity (a.u.)
GCTTGCTTGGTTGGTTGGTGGAGCTTGGGAGTTGAGGTCACGGAGTCACCTAGTGCAG | 11500 fluorescence intensity (a.u.)
CCGGTGATGTTTTTATTTTTCTTCCGGTTCTTTTTCTCAACGGAGTCACCTAGTGCAG | 12300 fluorescence intensity (a.u.)
CCTCTCCCTACTACTGTCGTATCGTCTCCTACCTCGCCTCCGGAGTCACCTAGTGCAG | 8340 fluorescence intensity (a.u.)
GGAGAGGAGTGAGGAGGGATTGTGAGGTGGGGTCGGGGTGCGGAGTCACCTAGTGCAG | 9030 fluorescence intensity (a.u.)
CTTATTTCTTTTCCAGTTAGGCATATATTATCTGTTTTCTCGGAGTCACCTAGTGCAG | 8700 fluorescence intensity (a.u.)
ACTTTGATCATAAAATGAGTTACTCTTACTTTCTTTTATTCGGAGTCACCTAGTGCAG | 8920 fluorescence intensity (a.u.)
TGATATGTTGGTGAATGGTAATTTTTTGGGTTGATATATTCGGAGTCACCTAGTGCAG | 11200 fluorescence intensity (a.u.)
TCTGTCCCTCAATCCCGCGACGCCGCCGCCGTTCTGCTCCCGGAGTCACCTAGTGCAG | 10000 fluorescence intensity (a.u.)
TGGGGATGGCGGAGGTTAGCGGCGCGCTTTTTTTTCTATTCGGAGTCACCTAGTGCAG | 14500 fluorescence intensity (a.u.)
CAAACATGTGCTAAAAAGTCAACGGTGTCAACCATTTTGACGGAGTCACCTAGTGCAG | 11600 fluorescence intensity (a.u.)
GTTGACTTTTTGACAAACGTTTGACTTTTCGTCTTATTCACGGAGTCACCTAGTGCAG | 17400 fluorescence intensity (a.u.)
GTTTACCATTGCATTCCCCGGTCCACGTGCATCAGTGCATCGGAGTCACCTAGTGCAG | 9610 fluorescence intensity (a.u.)
ATGTCCCTAATTACTGCGTTTTCCATTTTGCTGTTTTTTACGGAGTCACCTAGTGCAG | 16500 fluorescence intensity (a.u.)
TATAGGTCCCACGCTATCTCAGTCGCCACATCAGCTAAAACGGAGTCACCTAGTGCAG | 8690 fluorescence intensity (a.u.)
GTTGTCATTGTCGCGTCGTCACCTCTGATTGCGTCATTCCCGGAGTCACCTAGTGCAG | 16500 fluorescence intensity (a.u.)
AACCCACAATTACGCGGCGGTGCATTCTCGTTGCTTTGACCGGAGTCACCTAGTGCAG | 11400 fluorescence intensity (a.u.)
CGGGTGGGGATGGGCTGGATCTGGATTGATTGGGAGTGTTCGGAGTCACCTAGTGCAG | 15200 fluorescence intensity (a.u.)
GATTAGGGTTGTTGCCGGGGTTTGTTTGGTGTTGCGGCGGCGGAGTCACCTAGTGCAG | 8510 fluorescence intensity (a.u.)

Sequence | binding signal
CATCGCCTCCGCTTCTGCTTTTTTTTTTCTTTTTTCTCGTCGGAGTCACCTAGTGCAG | 10200 fluorescence intensity (a.u.)
TAGTGGGGAGGCGGTGGTGCTGCGGGGAGGGAGGGAGCACCGGAGTCACCTAGTGCAG | 12800 fluorescence intensity (a.u.)
ACTAAGTGCGTGATTGTTTCAGATTTGTTTGGGTTGCGGTCGGAGTCACCTAGTGCAG | 9410 fluorescence intensity (a.u.)
CAGGGGTGGGTGTTAGCTGTTGTGCAAGAAGTGGTGTTTGCGGAGTCACCTAGTGCAG | 10600 fluorescence intensity (a.u.)
TTGATTTCGTTGGGGTTTGCGTTGCGTGCGGAGGACGGGGCGGAGTCACCTAGTGCAG | 15200 fluorescence intensity (a.u.)
GGCCGGGCGAGGCGCTGGGAGGTGGCGGCTAGCGGCGGGGCGGAGTCACCTAGTGCAG | 8500 fluorescence intensity (a.u.)
CTACTTTACCAGCTCATCTATCACATCTTAACTGTATTTTCGGAGTCACCTAGTGCAG | 10300 fluorescence intensity (a.u.)
ACTGTCTCGTATTCTATTCCTCATTCCTTCTCTTTTTTTCCGGAGTCACCTAGTGCAG | 19600 fluorescence intensity (a.u.)
GCGCCCTCCGACTCCGACGGCTTCTTGTTCTCGTTGACGCCGGAGTCACCTAGTGCAG | 8950 fluorescence intensity (a.u.)
CGTTCTCTGTCTGTCCCGCACTCCCGCCTTTTGCCAAAGCCGGAGTCACCTAGTGCAG | 9610 fluorescence intensity (a.u.)
GATCCTATCATTTTCAACGATGTTAAATCGTCACAGGCTTCGGAGTCACCTAGTGCAG | 8310 fluorescence intensity (a.u.)
GGGGCAAGGAAGGAAGGGGAGGGGAGGGGTTGGGGCGATGCGGAGTCACCTAGTGCAG | 25900 fluorescence intensity (a.u.)
CAAAAACACTCCACATATTTTTCCTTTTAGTTACGTAATTCGGAGTCACCTAGTGCAG | 9500 fluorescence intensity (a.u.)
ATTGAAACATGATCCGAGTCATAGCCTGACTGGAATTCTTCGGAGTCACCTAGTGCAG | 9120 fluorescence intensity (a.u.)
GGTTTCGGTCTCGGTTTTTTCGGTTCGGTTCTTCGGTTCGCGGAGTCACCTAGTGCAG | 9660 fluorescence intensity (a.u.)
ATAACTCGGGTCGGACTCGGACCTCAGGCCCACGTATTCCCGGAGTCACCTAGTGCAG | 8400 fluorescence intensity (a.u.)
TTTTAGCACATGTTGACCGTTCGTCTTATTCAAAAAATTTCGGAGTCACCTAGTGCAG | 9160 fluorescence intensity (a.u.)
GCATGAGTAGGGGATGGCATTAAAACAGGTTGGTCAGGTGCGGAGTCACCTAGTGCAG | 8920 fluorescence intensity (a.u.)
TCCTGTGGTACCCCTGTCGCCGAATCTACGCATCTGCCAACGGAGTCACCTAGTGCAG | 8140 fluorescence intensity (a.u.)
ATTATCCTGATCAAAATTCCCGCAATTCCTTAACACATGTCGGAGTCACCTAGTGCAG | 10200 fluorescence intensity (a.u.)
TTAATGTATGACACTGTTGACTTTTTTTCCAACGTTTGACCGGAGTCACCTAGTGCAG | 21900 fluorescence intensity (a.u.)
